# Where two headings read alike, the source gives them in different places. Hit rate of the full screen: of about 13,000 compounds, about 3,200 (25%) showed an effect of 50% or more. The list shows a part of the results.
# System: P. falciparum stage V gametocytes
# Set-up: BacTiter-Glo ATP luminescence viability of purified stage V gametocytes in 384-well plates, per cent inhibition versus DMSO
# Details: 48 h, 5 µM, inhibitor
SMILES,% Inhibition,% Inhibition (% Inhibition)
C=CCc1ccccc1OCC(O)CN(C1CCCCC1)C1CCCCC1 (stereo not drawn) [TCMDC-123906],-42.05%,–
Cc1ccccc1C(=O)NC(NC(=S)Nc1ccc([N+](=O)[O-])cc1)C(Cl)(Cl)Cl (stereo not drawn) [TCMDC-124151],-7.269%,–
COc1cc(Nc2ccnc3cc(-c4ccncc4)ccc23)cc(OC)c1OC [TCMDC-138293],-25.86%,–
O=C(Cc1ccccc1)NC(c1ccc(Cl)cc1)c1ccc2cccnc2c1O (stereo not drawn) [TCMDC-124427],70.3%,–
O=C(CNC(=O)c1ccc(O)cc1)Nc1cccc(-c2cccc(-c3nc4ccc(C(F)(F)F)cc4[nH]3)c2)c1 [TCMDC-136816],11.2%,–
c1ccc(-c2cccnn2)cc1 [TCMDC-123929],-43.62%,–
CC[C@H](C)CNC(=O)c1cncc(-c2cccc(CNC3Cc4ccccc4C3)c2)c1 [TCMDC-134218],-33.07%,–
COc1cccc(C(=O)NC(c2ccc(Cl)cc2Cl)c2cc(Cl)c3cccnc3c2O)c1 (stereo not drawn) [TCMDC-124342],31.32%,–
CC(C)COc1ccc(Cl)cc1Cc1ccc(-c2nc3ccc(N4CCN(C)CC4)cc3[nH]2)o1 [TCMDC-136709],31.86%,–
N#Cc1ccc(CCNc2nccc(-c3cccc(CN4CCNCC4)c3)n2)cc1 [TCMDC-134845],38.8%,–
CSC1=NC2(CC(c3cccc(C)c3)c3cc(Cl)c(O)cc3O2)CC(C)(C)N1 (stereo not drawn) [TCMDC-125563],19.29%,–
COc1ccc(Nc2ccnc3cc(Cl)ccc23)cc1OC [TCMDC-124814],-70.18%,–
Cc1cccc2[nH]c(-c3ccc(-c4cccc(CNCCc5ccncc5)c4)cc3)nc12 [TCMDC-132850],-15.09%,–
CC(C)(C)C(=O)Oc1ccc(CC2NCCc3cc(OC(=O)C(C)(C)C)c(OC(=O)C(C)(C)C)cc32)cc1OC(=O)C(C)(C)C (stereo not drawn) [TCMDC-131452],-22.51%,–
CCN(CC)CCCC(C)Nc1cc(C=Cc2ccc([N+](=O)[O-])cc2)nc2ccc(OC)cc12.O=P(O)(O)O (stereo not drawn) [TCMDC-124247],98.87%,–
O=C(Cc1ccc(NC(=O)c2ccc(O)c(-c3ccc(Cl)c(Cl)c3)c2)cc1)NCCc1ccc(Cl)c(Cl)c1 [TCMDC-140873],3.533%,–
NC(N)=NC(=O)Nc1ccc(Cl)c(Cl)c1 [TCMDC-124295],-4.176%,–
Cc1n[nH]c2ccc(-c3ccc4nccc(N5CCC(N)CC5)c4c3)cc12 [TCMDC-134315],105.4%,–
CN1CCN(C(C(=O)NCc2cc(Cl)cc(Cl)c2)c2ccc(NC(=O)Nc3ccccc3)cc2)CC1 (stereo not drawn) [TCMDC-135287],18.98%,–
CCc1cn2c3c(cc(C(=O)N[C@@H](Cc4cccc(F)c4)[C@H](O)CNC4CCCCC4)cc13)N(C)S(=O)(=O)CC2 [TCMDC-135659],47.1%,–
O=C(O)C(F)(F)F.O=C1CCCN1CCCNCc1cccc(-c2ccc(-c3nc4ccccc4[nH]3)s2)c1 [TCMDC-132749],78.47%,–
CCN(CC)CCN(Cc1ccc(-c2ccc(C(F)(F)F)cc2)cc1)C(=O)Cn1c(CCc2cccc(F)c2F)c(C)c(=O)c2ccccc21 [TCMDC-141313],76.85%,–
Cc1cccc2[nH]c(-c3cccc(-c4cccc(CN5CCN(c6ccncc6)CC5)c4)c3)nc12 [TCMDC-132910],41.94%,–

SMILES,% Inhibition,% Inhibition (% Inhibition)
Clc1ccc2nnc(-c3c(Cl)cccc3Cl)n2n1 [TCMDC-124489],23.9%,–
CCCN(CCCCNC(=O)c1ccc(-c2cccnc2)cc1)C1CCc2c(O)cccc2C1 (stereo not drawn) [TCMDC-139071],-19.52%,–
N#Cc1ccc(N2CCN(Cc3cccc(-c4cccc(-c5nc6cc(C(F)(F)F)ccc6[nH]5)c4)c3)CC2)nc1.O=C(O)C(F)(F)F [TCMDC-133117],-5.62%,–
O=C(NCCN1CCC(c2ncc(-c3ccccc3)o2)CC1)c1ccc(NC(=O)c2ccc(Cl)cc2)cc1 [TCMDC-138483],-8.107%,–
CC(C)(C)c1cc(C(=O)N2CCN(c3ccc(C(F)(F)F)cn3)CC2)n(Cc2ccc(F)cc2)n1 [TCMDC-123791],22.03%,–
COC(=O)CCCOc1cc(Cc2cnc(N)nc2N)cc(OC)c1OC [TCMDC-137557],8.428%,–
COc1ccc(NC(=O)c2csc(-c3cc(NC(=O)c4ccnc(N5CCCC5)c4)ccc3C)c2)cc1N1CCN(C)CC1 [TCMDC-136374],23.12%,–
CC(C)(C)Nc1cc(C2CC2)nc(-c2ccccn2)n1 [TCMDC-124453],105.8%,–
CCCC(CNCc1cccc(SC(F)(F)F)c1)CNc1cc(=O)c2ccccc2[nH]1 (stereo not drawn) [TCMDC-139431],19.28%,–
CC(C)N1CCN(c2ccc(OCCCN3CCN(c4cccc(Cl)c4Cl)CC3)c(C(F)(F)F)c2)CC1 [TCMDC-136647],-2.358%,–
O=[N+]([O-])c1ccc(C=NNc2nc3ccccc3[nH]2)cc1 [TCMDC-124105],-75.71%,–
O=C(Cc1cccs1)NC(CCCN1CCC(Oc2cccc(Cl)c2)CC1)c1ccc(Cl)c(Cl)c1 (stereo not drawn) [TCMDC-141902],-47.46%,–
O=C(N1CCN(c2ccnc3cc4c(cc23)N(Cc2ccccc2)CC4)CC1)C(F)(F)F [TCMDC-140138],5.48%,–
Nc1nc2c(c(=O)[nH]1)-c1cccc(Br)c1CC2 [TCMDC-137755],-6.306%,–
Cc1cccc2c(C3CCN(CC4CCC(NC(=O)/C=C/c5ccc(Cl)c(Cl)c5)CC4)CC3)c[nH]c12 (stereo not drawn) [TCMDC-139639],73.81%,–
CCOC(=O)CCc1cc(F)c(F)c(OC[C@H](O)CNC(C)(C)C(O)c2ccc3ccccc3c2)c1 (stereo partly drawn) [TCMDC-141731],-25.49%,–
COc1ccc(CNCc2cccc(-c3ccc(-c4nc5ccccc5[nH]4)s3)c2)cc1.O=C(O)C(F)(F)F [TCMDC-132733],7.28%,–
O=[N+]([O-])c1cccc(Nc2nccc(-c3cnn4ncccc34)n2)c1 [TCMDC-138697],-28.72%,–
O=c1ccc2ccc(O)c(O)c2o1 [TCMDC-125839],-8.739%,–
CC(C)(C)c1ccc(CN2CCC(NC(=O)c3ccc(-c4cccc(F)c4)s3)CC2)cc1 [TCMDC-134350],-0.6628%,–
C=CCc1cc(OC)ccc1OCCCOc1c(C)nc(N)nc1N [TCMDC-131358],1.5%,–
COc1ccc2nccc([C@@H](O)CN3CCC(NC(=O)C(c4cc5ccccc5o4)N4CCC(Cc5ccccc5)CC4)CC3)c2c1 (stereo partly drawn) [TCMDC-140997],26.99%,–
Cc1cccc2[nH]c(-c3cccc(-c4cccc(NC(=O)c5cncn5C)c4)c3)nc12 [TCMDC-137063],85.59%,–

SMILES,% Inhibition,% Inhibition (% Inhibition)
CC(C)(C)c1ccc(S(=O)(=O)Nc2ccccc2Cn2nc(N3CCNCC3)ccc2=O)cc1 [TCMDC-132579],45.07%,–
COc1ccc(NC(=O)/C=C/c2ccccc2Cl)cc1OCCN1CCC(N2CCN(C)CC2)CC1 [TCMDC-140757],11.04%,–
COc1cc2c(cc1S(=O)(=O)c1ccc(COc3ccc(C(F)(F)F)cc3)cc1)CNCC2 [TCMDC-134479],-1.894%,–
O=C(NCc1ccccc1)OC1CNCCC1c1ccc(C(O)Cc2ccccc2)cc1 (stereo not drawn) [TCMDC-141020],26.78%,–
CCOc1ccc(C(=O)Nc2cc(Cl)ccc2O)cc1Cl [TCMDC-123684],-34.32%,–
Oc1cccc(-c2nc3cc(C4=NC5CCCCC5N4)ccc3[nH]2)c1 (stereo not drawn) [TCMDC-138108],–,-4.911%
CC1CCCC(Nc2noc(-c3sccc3Br)n2)C1 (stereo not drawn) [TCMDC-134184],-4.566%,–
O=C(/C=C/c1ccccc1O)NCCCCCN1CCC(c2c[nH]c3ccccc23)CC1 [TCMDC-139697],92.48%,–
COc1ccc(C2C(C(=O)Nc3ccc(C)c(F)c3)c3cc(OC)c(OC)cc3C(=O)N2C)cc1 (stereo not drawn) [TCMDC-123594],-36.5%,–
O=C(Nc1ccc(S(=O)(=O)N2CCCCC2)cc1)c1cc(-c2cc(Cl)ccc2O)n[nH]1 [TCMDC-124905],-12.68%,–
CN1CCCC1CNS(=O)(=O)c1ccc(C(=O)NCC2CC2)cc1 (stereo not drawn) [TCMDC-133683],0.07982%,–
O=C(O)C(F)(F)F.c1cc(-c2ccc(CNCCCn3ccnc3)cc2)cc(-c2nc3ccccc3[nH]2)c1 [TCMDC-132541],99.24%,–
COCCNCc1cccc(-c2ccc3c(Nc4ccc(Oc5ccccc5)cc4)ccnc3c2)c1 [TCMDC-138478],82.82%,–
N#Cc1ccc(Sc2nnc(-c3ccccc3Cl)n2CC2CCCCC2)cc1[N+](=O)[O-] [TCMDC-135616],15.71%,–
O=C(Nc1cccc(OCCN2CCCC2)c1)Nc1ccc(Cl)c(Cl)c1 [TCMDC-139540],28.24%,–
Cc1ccc(NC(=O)c2ccc(N3CCC(c4ccccc4C)CC3)nc2)cc1 [TCMDC-134594],8.038%,–
COc1ccc2nccc([C@@H](O)CN3CCC(NCc4nc5c(F)cccc5[nH]4)CC3)c2c1 [TCMDC-140760],20.74%,–
CC(C)c1ccc(NC(=O)c2ccc(CN3CCCN(CC4CCCCC4)CC3)cc2)cc1 [TCMDC-136417],-19.72%,–
Oc1ccc(CCNc2nc(NCCCOc3cc(CN4CCCCC4)ccc3F)nc(N3CCNCC3)n2)cc1 [TCMDC-134044],66.8%,–
Cc1[nH]c2cc(F)ccc2c1C1=CCN(CCCCC2(C)C(=O)Nc3ccccc32)CC1 (stereo not drawn) [TCMDC-141003],-43.4%,–
Clc1ccc(-n2cnc3c(Nc4ccc(Oc5ccccc5)cc4)ncnc32)cc1Cl [TCMDC-138209],88.06%,–
COc1cccc(CCc2cccc(CNC(C)=O)c2)c1 [TCMDC-139277],-0.06569%,–
O=c1cnc2ccc(F)cc2n1CCN1CCC(NCc2cc(-c3ccccc3)cs2)CC1 [TCMDC-135134],-21.73%,–
